Holding throughout (assay): NCI-60 one-dose screen, 48 h (100 = growth as untreated, 0 = no growth, -100 = all killed)
What all share (details): 10 µM unless noted

The subject of test [1] is NCI-H23 lung.
Test [2] has as its system NCI-H226 lung.
In test [3] the test system is NCI-H322M lung.
In test [4] the test system is HOP-62 NSCLC.
The subject of test [5] is NCI-H460 lung.
In test [6] the test system is HOP-92 NSCLC.
For test [7], the system named is NCI-H522 lung.
Test [8] concerns A549/ATCC NSCLC.
The subject of test [9] is 786-0 renal.
The test system of test [10] is COLO 205 colon.
Test [11] has as its system DU-145 prostate.
Test [12] deals with K-562 leukemia.
The test system of test [13] is MALME-3M melanoma.
Test [14] concerns MDA-MB-231 breast.
For test [15], the system named is RXF 393 renal.
The test system of test [16] is SF-268 CNS.
The test system of test [17] is SF-295 CNS.
The subject of test [18] is SF-539 CNS.
The subject of test [19] is UACC-257 melanoma.
The test system of test [20] is M14 melanoma.

Compounds without any hit were thinned out: in the full panel of roughly 83,000, 20% have a hit.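 Assay: single dose, 48 h. Readout: percent growth (0 = no net growth; negative = cell death). Active: <10.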 Values without a mark were called inactive. Calls of active or inactive are those of the source.

The values that follow come from PubChem BioAssay (NCI).

On to `O=C(Nc1ccc(-n2ccc3c(NC(=O)c4ccccc4)nccc32)cc1)c1cccc(C(F)(F)F)c1`, for which the growth in test [1] was 50%; in test [2] it was 63.9%; in test [3], 48.8%; in [4] it was 46.2%; in [5], 2.21% (active); in test [6], 47.4%. Besides, the growth in test [7] was 12.2%; in test [8] it was 13%; in test [9] it was 18.3%; in test [10], 35.8%; in test [11] it was 45.2%; in [12], 15.3%. Further, the growth was 44.3% in [13]; 51.4% in test [14]; -8.11% (active) in test [15]; 26.9% in [16]; 11.3% in test [17]; 16.8% in test [18]. Also, the growth in test [19] was 44.4%; in test [20] it was 27.6%.
Take `Cc1nc(N)nc(SCc2ccccc2)c1Br`: the growth in [1] is 93.7%; in test [2] it was 83.7%; in test [3], 70.3%; in [4], 83.1%; in [5], 104%; in [6], 79.4%. For the same compound, the growth was 66.7% in test [7]; 73.4% in test [8]; 88.9% in [9]; 105% in test [10]; 104% in test [11]; 88.4% in test [12]. Also, the growth is 92.6% in test [13]; 91.1% in test [14]; 89.6% in [15]; 96.1% in test [16]; 99.1% in [17]; 96.4% in [18]. The growth is 74.1% in [19] and 104% in test [20].
`CN(C)c1ccc(/C=c2\s/c(=C\C(=O)C(C)(C)C)[nH]c2=O)cc1`: the growth in test [1] is 98%; in test [2], 101%; in [3], 86.7%; in test [4] it was 101%; in [5], 104%; in test [6], 94.5%. Further, the growth is 78.1% in test [7]; 79.7% in test [8]; 93.2% in test [9]; 97.7% in [10]; 93.1% in test [11]; 111% in test [12]. The growth in test [13] is 93.6%; in [14], 118%; in test [15] it was 122%; in test [16], 93.5%; in test [17] it was 94.9%; in test [18], 96.6%. For the same compound, the growth was 96.1% in test [19] and 101% in [20].
In the case of `COc1cccc(-c2nc3sccn3c2-c2ccnc(NCCNC(=O)c3ccccc3)n2)c1`, the growth in [1] was 87.3%; in test [2], 79.3%; in test [3] it was 110%; in test [4] it was 111%; in test [5], 84.9%; in test [6], 77.8%. The growth in test [7] was 61.8%; in test [8], 75.3%; in test [9], 78.4%; in test [10], 51.8%; in test [11], 100%; in [12], 67.5%. In addition, the growth in test [13] is 26.7%; in test [14], 83.5%; in [15], 86.3%; in [16], 92.7%; in test [17], 85.4%; in [18], 97.7%. For the same compound, the growth in test [19] is 69.7%; in test [20], 40.1%.
Consider `COc1cccc(-c2nc3sccn3c2-c2ccnc(NCCNC(=O)Nc3cccc(C(F)(F)F)c3)n2)c1`, for which the growth is 83.8% in test [1]; 94.9% in test [2]; 81.3% in test [3]; 98.9% in test [4]; 45.1% in [5]; 92.4% in test [6]. The growth was 47.7% in [7]; 44.4% in test [8]; 65.6% in [9]; 57.6% in test [10]; 79.8% in test [11]; 39.9% in test [12]. In addition, the growth in test [13] is 85.1%; in test [14], 43.7%; in test [15] it was 6.3% (active); in test [16], 62.3%; in [17] it was 37.7%; in test [18] it was 77.9%. For the same compound, the figures for the growth in [19] and in test [20] were 69.5% and 39.2%, respectively.
Turning to `OCCOCC(F)(F)F`, the growth in [1] is 104%; in test [2], 105%; in [3] it was 97.8%; in [4], 111%; in [5], 108%; in [6], 94.9%. Also, the growth in test [7] was 110%; in test [8] it was 113%; in test [9] it was 113%; in test [10], 112%; in [11] it was 109%; in [12], 97.2%. The growth in [13] is 99.6%; in test [14], 124%; in test [15] it was 113%; in test [16], 102%; in test [17], 103%; in [18], 96.7%. In addition, the results for the growth in [19] and in [20] were 118% and 112%, respectively.
Consider `COC(=O)c1oc2c(C(C)=O)c(OCCN3CCCCC3)ccc2c1C`, for which the growth in test [1] was 97.9%; in test [2], 118%; in [3] it was 84.9%; in test [4] it was 125%; in [5], 131%; in test [6] it was 60.4%. Also, the growth in test [7] was 79.6%; in [8], 123%; in test [9], 52.9%; in test [10], 130%; in test [11] it was 117%; in test [12], 89.4%. Also, the growth is 40.9% in test [13]; 87.2% in test [14]; 124% in test [15]; 95.4% in test [16]; 99.4% in test [17]; 116% in test [18]. Also, the figures for the growth in test [19] and in test [20] were 112% and 111%, respectively.
For `C[C@]12CC[C@@H]3c4ccc(O)c(N)c4CC[C@H]3[C@@H]1CC[C@@H]2O`, the growth is 101% in test [1]; 112% in test [2]; 114% in test [3]; 143% in test [4]; 102% in [5]; 140% in test [6]. The growth in test [7] is 82.6%; in test [8], 99.9%; in [9], 118%; in test [10] it was 123%; in test [11] it was 110%; in [12] it was 79.8%. Moreover, the growth in test [13] was 129%; in test [14], 115%; in [15], 116%; in test [16], 98.9%; in test [17], 108%; in [18] it was 106%. Besides, the growth in [19] was 82.5%; in test [20] it was 100%.
